An excerpt weighted towards active compounds, which were near 10% of everything screened.
GPT2 inh – GPT2 alanine aminotransferase inhibition; Recombinant GPT2, coupled pyruvate oxidase/HRP Amplex Red fluorescence; Potency, µM (top dose mostly 57.7 µM), hits mostly inhibitors; hit rate 0.25% among 100,000; note: nearly all actives have a fitted effect of over 60% in size
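Recombinant GPT2 (10ng/uL) with 250uM a-KG and 2mM L-alanine, 30 min at room temperature, in HEPES pH 7.5 buffer. Pyruvate detected by pyruvate oxidase/HRP/Amplex Red fluorescence after 30 min in the dark; AOA (50uM) as positive control.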
NIH3T3 tox – cytotoxic compounds in NIH 3T3 cells; NIH 3T3 viability, CellTiter-Glo ATP luminescence, 48-72 h; Potency, µM (series often up to 96.7 µM), most hits filed as inhibitors; AID 1345082; hit rate 4.3% among 94,000; note: nearly all actives have a fitted effect of over 55% in size
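NIH 3T3 cells at 400 cells/well received 23 nL of compound by pintool and were incubated 48 or 72 h at 37 °C. Viability was read as ATP-coupled CellTiter-Glo luminescence.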
hNpr1 antagonist – blocks ANP-stimulated signaling of human Npr1 receptor; P16066; HEK293 hNpr1 GloSensor cGMP, ANP-stimulated luminescence; Potency, µM (titrated, usually from 46.3 µM), actives largely listed as inhibitors; hit rate 1.6% among 76,000; calls by dose curve; note: nearly all actives have a fitted effect of over 60% in size
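HEK293 cells stably expressing human Npr1 and cGMP GloSensor pGS-40F, loaded 2 h with 2% GloSensor reagent, given compound 30 min at room temperature. Luminescence read before and 20 min after 0.1 nM hNppA.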
Luciferase inh – inhibitors of firefly (Photinus pyralis) luciferase | Potency, µM (doses to about 115 µM), hits mostly inhibitors | hit rate 2.5% among 76,000 | AID 1347043 | purified P. pyralis luciferase, luminescence, biochemical | P08659; note: nearly all actives have a fitted effect of over 65% in size
Target sequence (P08659 whole entry, looked up): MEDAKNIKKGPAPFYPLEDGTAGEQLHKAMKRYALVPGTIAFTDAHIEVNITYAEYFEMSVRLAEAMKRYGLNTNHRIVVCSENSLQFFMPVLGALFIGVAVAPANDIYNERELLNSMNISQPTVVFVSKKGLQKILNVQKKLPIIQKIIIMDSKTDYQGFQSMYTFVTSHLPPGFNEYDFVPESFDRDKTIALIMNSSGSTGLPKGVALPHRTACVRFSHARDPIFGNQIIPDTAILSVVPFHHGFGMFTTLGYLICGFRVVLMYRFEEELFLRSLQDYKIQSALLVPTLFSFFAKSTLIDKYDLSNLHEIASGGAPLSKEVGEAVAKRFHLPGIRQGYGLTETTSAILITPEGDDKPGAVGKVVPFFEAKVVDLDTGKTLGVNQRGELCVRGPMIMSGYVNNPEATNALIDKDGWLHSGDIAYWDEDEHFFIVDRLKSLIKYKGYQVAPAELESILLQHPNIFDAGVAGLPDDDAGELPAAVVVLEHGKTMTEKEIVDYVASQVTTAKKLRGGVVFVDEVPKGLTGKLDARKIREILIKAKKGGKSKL
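Purified 10nM P. pyralis luciferase with 10uM D-luciferin and 10uM ATP in 50mM Tris acetate pH 7.5, 10mM Mg acetate, 0.01% Tween-20, 0.05% BSA. qHTS titration; luminescence read by CCD imager.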
HEK293 tox – HEK 293 cell cytotoxicity; HEK 293 viability, ATP luminescence (CellTiter-Glo), 48-72 h; Potency, µM (doses to about 115 µM), hits mostly inhibitors; hit rate 6.6% among 94,000; AID 1345083; note: nearly all actives have a fitted effect of over 60% in size
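qHTS cytotoxicity; HEK 293, 250 cells/well; compound pinned; 48 or 72 hr, 37 degree Celsius, 5% CO2, 95% humidity; CellTiter-Glo, 10 min RT; luminescence (ATP).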
NPR1 antag cnf – confirmation of human Npr1 natriuretic peptide receptor antagonists. shares compounds with hNpr1 antagonist. HEK293 hNpr1 cGMP GloSensor luminescence, ANP-stimulated. Potency, µM (top dose mostly 57.6 µM), usual class: inhibitors. hit rate 76% among 1,400. AID 1347044; calls by dose curve; note: nearly all actives have a fitted effect of over 70% in size
NPR2 antag – selectivity test of Npr1 antagonists against human Npr2; shares compounds with hNpr1 antagonist; hit rate 67% among 1,400; Potency, µM (titrated, usually from 57.6 µM), hits mostly inhibitors; HEK293 hNpr2 GloSensor cGMP luminescence, CNP-stimulated; calls by dose curve; note: nearly all actives have a fitted effect of over 70% in size
FLuc counter – FLuc enzyme inhibition, Npr1 counter-screen; AID 1347047; shares compounds with hNpr1 antagonist; hit rate 0.7% among 1,400; Potency, µM (series often up to 57.6 µM), actives largely listed as inhibitors; purified FLuc enzyme, luminescence, Km substrate
GloSensor cGMP – counter-screen for Npr1 antagonists: GloSensor control cell line. shares compounds with hNpr1 antagonist. HEK293 GloSensor cGMP, SNP-stimulated, luminescence. Potency, µM (series often up to 57.6 µM), hits mostly inhibitors. hit rate 69% among 1,400. AID 1347051; calls by dose curve; note: nearly all actives have a fitted effect of over 70% in size
A number is an active result; [ ] = remark or other dose. Unless noted, calls come from the whole dose curve; as a rule, active = well fitted curve in the direction sought with a large enough effect; inconclusive = small, poorly fitted or top-dose-only effect, or another doubt; inactive = no such curve, though single readings can be large; an effect the other way counts as inactive or inconclusive.

For Cc1nc(N2CCC(C(=O)NC3CCCCCCC3)CC2)cc(C(F)(F)F)n1 the results were GPT2 inh inactive, NIH3T3 tox inactive, hNpr1 antagonist 10µM, Luciferase inh inconclusive, HEK293 tox inconclusive, NPR1 antag cnf 7.7µM, NPR2 antag 14µM, FLuc counter inactive and GloSensor cGMP 7.7µM.
CN(C/C=C/c1ccccc1)c1cc(C2CC(O)C2)nc(N)n1 (configuration not stated) was read as GPT2 inh inactive, NIH3T3 tox inactive, hNpr1 antagonist 13µM, Luciferase inh inactive, HEK293 tox inconclusive, NPR1 antag cnf 22µM, NPR2 antag 17µM, FLuc counter inactive and GloSensor cGMP 24µM.
For COc1cc(F)ccc1-c1cc(C(=O)NCc2ccnc(N)c2)c2c(c1)ncn2C the results were GPT2 inh inactive, NIH3T3 tox inconclusive, hNpr1 antagonist inactive, Luciferase inh inconclusive and HEK293 tox inconclusive.
For COc1cccc(-c2noc(CC3CCN(C(=O)c4ccc(N(C)C)cc4)CC3)n2)c1 the results were GPT2 inh inactive, NIH3T3 tox inactive, hNpr1 antagonist 10µM, Luciferase inh inactive, HEK293 tox inconclusive, NPR1 antag cnf 14µM, NPR2 antag 15µM, FLuc counter inactive and GloSensor cGMP 11µM.
For Cc1cc(=O)n(CC(=O)Nc2ccc(Br)cc2F)c(N(C)Cc2ccccc2)n1 the results were GPT2 inh inactive, NIH3T3 tox inconclusive, hNpr1 antagonist inconclusive, Luciferase inh inactive, HEK293 tox inconclusive, NPR1 antag cnf 22µM, NPR2 antag 19µM, FLuc counter inactive and GloSensor cGMP 19µM.
Screening CCOc1ccccc1N1CCN(C(=O)CCn2ccn3nc4c(c3c2=O)CCCC4)CC1 returned GPT2 inh inactive, NIH3T3 tox inactive, hNpr1 antagonist inconclusive, Luciferase inh inactive, HEK293 tox inactive, NPR1 antag cnf inconclusive, NPR2 antag inconclusive, FLuc counter inactive and GloSensor cGMP inactive.
Screening CN(Cc1cn(-c2ccccc2)nn1)Cc1noc(C2CCC2)n1 returned GPT2 inh inactive, NIH3T3 tox inactive, hNpr1 antagonist inactive, Luciferase inh inactive and HEK293 tox inconclusive.
Screening CC(C)NC(=O)N[C@H]1C[C@@H](Cc2cc(CN3CCN(c4ccccc4)CC3)on2)C1(C)C returned GPT2 inh inactive, NIH3T3 tox inconclusive, hNpr1 antagonist 11.2µM, Luciferase inh inactive, HEK293 tox inconclusive, NPR1 antag cnf 19.3µM, NPR2 antag 19.3µM, FLuc counter inactive and GloSensor cGMP 17.2µM.
For COc1cccc(C(=O)N2CCc3onc(-c4cccc(F)c4)c3C2)c1OC the results were GPT2 inh inactive[11.5 µM], NIH3T3 tox inconclusive, hNpr1 antagonist 10µM, Luciferase inh inactive, HEK293 tox 20µM, NPR1 antag cnf 22µM, NPR2 antag 22µM, FLuc counter inactive and GloSensor cGMP 19µM.
For COc1ccc(CN2CC[C@H](c3nc4ccc(OC)cc4[nH]3)C2)cc1 the results were GPT2 inh inactive, NIH3T3 tox inconclusive, hNpr1 antagonist inactive, Luciferase inh inconclusive and HEK293 tox inconclusive.
Screening COc1ccc(C2Cn3nnc(-c4nc(C5CC5)no4)c3CO2)cc1 (configuration not stated) returned GPT2 inh inactive, NIH3T3 tox inactive, hNpr1 antagonist inconclusive, Luciferase inh inactive, HEK293 tox inactive, NPR1 antag cnf inconclusive, NPR2 antag inactive, FLuc counter inactive and GloSensor cGMP inactive.
For CC1=C[C@@H](CNS(=O)(=O)c2ccccc2)[C@H](C(C)C)C[C@H]1CC(=O)NCCN(C)C the results were GPT2 inh inactive, NIH3T3 tox inconclusive, hNpr1 antagonist inactive, Luciferase inh inactive and HEK293 tox inconclusive.
`O=C(c1cc2ccccc2[nH]1)N1CCC2(C1)NC(=O)N(Cc1ccc(F)cc1)C2=O` (configuration not stated) gave GPT2 inh inactive, NIH3T3 tox inconclusive, hNpr1 antagonist 22µM, Luciferase inh inactive, HEK293 tox inconclusive, NPR1 antag cnf inconclusive, NPR2 antag inconclusive, FLuc counter inactive and GloSensor cGMP 31µM.
Screening CC1(c2ccccc2)N(Cc2ccccc2C#N)C(=O)OC12CCN(C(=O)C1CCOCC1)CC2 (configuration not stated) returned GPT2 inh inactive, NIH3T3 tox inconclusive, hNpr1 antagonist inactive, Luciferase inh inactive and HEK293 tox inactive.
`Cc1nc(N2CCC(C(=O)Nc3ccc(F)c(Cl)c3)CC2)cc(C(F)(F)F)n1` gave GPT2 inh inactive, NIH3T3 tox inconclusive, hNpr1 antagonist 11µM, Luciferase inh inactive, HEK293 tox 25µM, NPR1 antag cnf 22µM, NPR2 antag 22µM, FLuc counter inactive and GloSensor cGMP 22µM.
COc1ccc(-c2cn3cc(C(=O)NCc4cccc(OC)c4)nc3s2)cc1 was read as GPT2 inh inactive, NIH3T3 tox inconclusive and HEK293 tox inconclusive.
For COc1cccc(C(=O)N2CCCN(c3cc(-c4ccc(C)c(C)c4)[nH]n3)CC2)c1OC the results were GPT2 inh inactive, NIH3T3 tox inconclusive, hNpr1 antagonist 10µM, Luciferase inh inactive, HEK293 tox 40µM, NPR1 antag cnf 24µM, NPR2 antag 22µM, FLuc counter inactive and GloSensor cGMP 24µM.
Screening COc1cccc(-c2noc(CC3CCN(C(=O)c4cccc(F)c4)CC3)n2)c1 returned GPT2 inh inactive, NIH3T3 tox inconclusive, hNpr1 antagonist 6.31µM, Luciferase inh inactive, HEK293 tox inconclusive, NPR1 antag cnf 6.11µM, NPR2 antag 6.85µM, FLuc counter inactive and GloSensor cGMP 4.85µM.
For Cc1ccc(C(=O)N2CCC3(CC2)NC(=O)N(c2cccc(Cl)c2)N3)c(C)c1 the results were GPT2 inh inconclusive, NIH3T3 tox inconclusive, hNpr1 antagonist inactive, Luciferase inh inactive and HEK293 tox inconclusive.
Cc1nn2c(c1-c1ccccc1C(C)C)N(C(=O)CCc1cccnc1)CCC2 was read as GPT2 inh inactive, NIH3T3 tox inconclusive, hNpr1 antagonist inactive, Luciferase inh inactive and HEK293 tox inactive.
For CN(C)c1ccc(C(=O)N2CCC3(CC2)N=C(c2ccc(Br)cc2)NO3)cc1 the results were GPT2 inh inactive, NIH3T3 tox inactive, hNpr1 antagonist 11µM, Luciferase inh inactive, HEK293 tox inconclusive, NPR1 antag cnf 19µM, NPR2 antag 22µM, FLuc counter inactive and GloSensor cGMP 15µM.
